Anesthetic bind: qHTS Assay for Identification of Novel General Anesthetics; Ferritin light chain (Equus caballus), P02791; hit rate 0.074% among 350,000; Potency, µM (series often up to 77.5 µM), without a hit: top-dose activity change, negative = displacement, hits mostly inhibitors; AID 485281, 2010; apoferritin/1-aminoanthracene competitive binding, fluorescence; further: on the % scale 0 is the no-effect control and ±100 the full control effect; nearly all actives have a fitted effect of over 20% in size
Target sequence (P02791 2-175 limits assumed): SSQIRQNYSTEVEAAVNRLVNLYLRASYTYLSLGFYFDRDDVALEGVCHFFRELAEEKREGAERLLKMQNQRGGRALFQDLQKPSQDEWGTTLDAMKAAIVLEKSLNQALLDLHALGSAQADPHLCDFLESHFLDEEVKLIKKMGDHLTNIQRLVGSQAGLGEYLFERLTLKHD
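Horse-spleen apoferritin (10 uM) in 50% saturated 1-aminoanthracene in PBS was incubated 10 min at room temperature with compound. Fluorescence (ex 380, em 535 nm) was normalized to free and bound 1-AMA, with concentration-response fitted by a four-parameter Hill equation.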
TGFb inhibitor: qHTS for Inhibitors of TGF-b. AID 588855, 2011. HepG2 CAGA-GFP TGF-b/SMAD3 reporter, GFP fluorescence, 18 h; TGF-beta stimulated, 500 pg/mL final. hit rate 1.2% among 410,000. Potency, µM (doses to about 46.1 µM), for the others: top-dose activity, negative = inhibition, actives largely listed as inhibitors; further: on the % scale 0 is the no-effect control and ±100 the full control effect; nearly all actives have a fitted effect of over 65% in size
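Smad-responsive CAGA-GFP expression was quantified in HEPG2 cells exposed to compounds and 500 pg/mL final TGF-beta for 18 h at 37 degrees C; unstimulated wells defined full inhibition.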
HepG2 tox: qHTS for Inhibitors of TGF-b: Cytotox Counterscreen; HepG2 CAGA-GFP viability, ATP luminescence, 18 h; Potency, µM (doses to about 46.1 µM), without a hit: at the top dose activity change, negative = cytotoxicity, actives largely listed as cytotoxic; hit rate 0.76% among 410,000
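HepG2 CAGA-GFP cells (1000/well, DMEM with 1% FBS) received compound, then TGF-beta at 500 pg/mL final, and were incubated 18 hours at 37 degrees C. Viability was read by CellTiter-Glo luminescence. Media-only wells were set as complete cell-killing and DMSO as no toxicity.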
ATXN viability: Viability Counterscreen for Primary qHTS for Inhibitors of ATXN expression; S2 cells (HEK-293 line with an ATXN2-luciferase reporter) viability, CellTiter-Fluor protease fluorescence, 24 h; Potency, µM (highest dose often 56.7 µM), most hits filed as cytotoxic; hit rate 0.49% among 400,000; further: nearly all actives have a fitted effect of over 40% in size
ATXN2 expr inh: Primary qHTS for Inhibitors of ATXN expression | HEK-293 ATXN2-luciferase reporter, luminescence, 24 h | hit rate 0.72% among 360,000 | Potency, µM (top dose mostly 57 µM), inactives show top-dose activity change, negative = inhibition, actives largely listed as inhibitors; further: on the % scale 0 is the no-effect control and ±100 the full control effect; nearly all actives have a fitted effect of over 55% in size
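ATXN2-luciferase reporter cells (luciferase flanked by upstream and downstream ATXN2 gene portions) were treated 24 h at 37 °C with compounds at up to 57 uM. SteadyGlo luminescence gave expression; GF-AFC fluorescence gave viability.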
* hit, by the source's call; i = inactive; ? = inconclusive; . = no result shown; ! = repeats disagree; [ ] = dose if it differs, or a comment. Rows were chosen to be rich in hits. Some 2.4% of all compounds tested hit in one or more screens of this group. The call rests on the fitted dose curve; in most records, active means well fitted curve in the direction sought with a large enough effect; inconclusive means small, poorly fitted or top-dose-only effect, or another doubt; inactive means no such curve, though single readings can be large; an effect the other way counts as inactive or inconclusive. Potency means the concentration at half of the fitted maximal effect.

SMILES	Anesthetic bind	TGFb inhibitor	HepG2 tox	ATXN viability	ATXN2 expr inh
Cc1ccc2oc(-c3cccc(NC(=O)COc4ccc(Cl)cc4)c3C)nc2c1	.	-5%	-12%	.	.
COc1ccc(CN2CCCC(n3cc(C(=O)N4CCCCC4)nn3)C2)c(OC)c1 (stereo not given)	.	.	.	i	.
Oc1ccc(-c2nc3ncccn3c2Nc2ccc3c(c2)OCCO3)cc1	-2%	14%	20%	i	2%
Cn1nnnc1Sc1ncnc2scc(-c3cccc(C(F)(F)F)c3)c12	.	?	-112%	16µM*	14µM*
O=S(=O)(O)CCSSCCS(=O)(=O)O	.	.	.	.	6%
C[C@@H]1CN([C@@H](C)CO)C(=O)c2cc(NC(=O)C3CC3)ccc2O[C@@H]1CN(C)Cc1ccc(Cl)c(Cl)c1	.	?	-13%	?	?
C/C(=N\Nc1ccc(Cl)c(C(=O)O)c1)c1ccccn1	6%	12%	-2%	25µM*	-14%
CC[N+](CC)(CC)CCOc1ccc(/C=C/c2ccccc2)cc1	?	-9%	0%	?	18µM*!
O=C(Nc1nc2ccccc2[nH]1)c1ccc(F)cc1	-8%	-14%	-36%	i	?
O=C(NCC1CCN(Cc2ccc(F)cc2)CC1)c1cc2ccc3cccnc3c2[nH]1	5%	16µM*	18µM*	.	.
CC(C)(C)NC(=O)[C@@H]1C[C@@H]2CCCC[C@@H]2CN1C[C@@H](O)[C@H](Cc1ccccc1)NC(=O)[C@H](CC(N)=O)NC(=O)c1ccc2ccccc2n1	?	?	-43%	32µM*	?
CCNc1ccc(Br)cc(C(=O)/C=C/c2ccc(Cl)cc2Cl)c1=O	?	-3%	-69%	?	32µM*
CCC(COC)NC(=O)c1cnn(-c2ncc3c(n2)-c2ccccc2CCC3)c1C (stereo not given)	.	.	.	i	.
Cn1nnnc1Sc1ncnc2scc(-c3ccsc3)c12	.	13µM*	-78%	?	14µM*
CCOC(=O)c1cc(C)n(CCc2ccccc2)c1C	7%	2%	-16%	i	21%
CCOc1ccc(CN(C)CC(O)COC(c2ccc(OC)cc2)c2ccc(OC)cc2)cc1 (stereo not given)	-13%	?	-184%	i	-15%
O=C(Nc1cccc2cccnc12)OC(Cl)(Cl)Cl	.	-23%	-39%	.	.
CC(C)CCNC(=O)Nc1ccc2c(c1)N(C)C(=O)c1ccccc1S2	-6%	22µM*	-60%	35µM*	?
CCN1CCN(Cc2ccc(NC(=O)c3cc(NC(=O)c4cc5cccc(OC)c5o4)cc(OC)c3)cc2C(F)(F)F)CC1	?	?	18µM*!	16µM*	8.9µM*!
Fc1ccc(-[n+]2nc(Nc3ccccc3)sc2-c2c3ccccc3cc3ccccc23)cc1	?	11µM*	11µM*	11µM*	25µM*
CCCCOC(=O)c1c(C)oc2ccc(NS(=O)(=O)c3ccc4c5c(cccc35)C(=O)N4)cc12	-23%	14µM*	-18%	i	?
O=C(c1ccc(Cl)cc1)N1CCCCC(Sc2nnc(-c3ccc4c(c3)OCO4)o2)C1=O (stereo not given)	2%	5%	-30%	i	2.2µM*
CCCCCCCCCCOC(=O)Cn1c(COc2ccccc2C)[n+](C)c2ccccc21	?	?	-98%	?	22µM*
Nc1cc2nsnc2cc1Br	85%	11µM*	-78%	i	-18%
Cc1ccc(S(=O)(=O)Cc2ccc(C(=O)NCCc3ccc(Cl)cc3)o2)cc1	-7%	?	-11%	?	?
SMILES	Anesthetic bind	TGFb inhibitor	HepG2 tox	ATXN viability	ATXN2 expr inh
Nc1nc(N)c2c(ccc3nccc32)[nH]1	25%	?	1.3µM*	?	.
Cc1cccc(C(=O)Nc2ccc(C(=O)/C=C/c3cccnc3)cc2)c1	-18%	1.4µM*	-60%	?	?
CN(Cc1ccc(F)cc1)C(=O)CNC(=O)c1ccc2c(c1)OCO2	.	-2%	4%	i	8%
CC(C)(C)n1ncc2c(=O)n(Cc3c(F)ccc(F)c3Cl)cnc21	.	4%	-33%	.	.
CCN1C(C(=O)c2ccccc2)=C(OC(=O)c2ccccc2OC)c2ccccc2S1(=O)=O	-18%	10µM*	4.5µM*	?	?
COc1ccc(C2c3ccc4ccccc4c3Oc3ncn(CCN(C)C)c(=N)c32)cc1 (stereo not given)	8%	16µM*	-80%	?	-29%
O=C(NCCc1ccccn1)C1CC12CCN(C(=O)c1c(F)cccc1Cl)CC2 (stereo not given)	.	.	.	i	.
O=C(Cn1cc(S(=O)(=O)N2CCN(c3ccccc3F)CC2)c2ccccc2c1=O)Nc1cccc(C(F)(F)F)c1	-8%	?	-30%	?	-11%
Cc1cc(SCC(=O)OC/C(O)=C(\C#N)c2nc3ccccc3[nH]2)c(C)cc1Br	-4%	2%	-7%	i	?
O=C1c2[nH]nc(-c3ccccc3O)c2C(c2cccc(Cl)c2)N1Cc1ccco1 (stereo not given)	-16%	?	11µM*	?	-11%
O=C(COC(=O)C1CCN(c2ccc(C(F)(F)F)cn2)CC1)NCc1cccc(Cl)c1	.	-3%	6%	i	4%
COc1ccc(C2C=C3CNS(=O)(=O)C3CC2OC(=O)c2cccs2)cc1 (stereo not given)	-5%	?	-11%	.	.
COc1cc2ccccc2cc1C(=O)Nc1ccc(C)cc1	-6%	?	-61%	i	.
CCN1C(=O)c2ccccc2Sc2ccc(NC(=O)Nc3cc(C)cc(C)c3)cc21	-1%	6.3µM*	-30%	.	.
Nc1ccc(Sc2ccc([N+](=O)[O-])cc2)cc1	11µM*	-16%	-4%	i	.
NC(CCc1ccccc1)c1csc(NC(=O)Nc2cccc(Cl)c2)n1 (stereo not given)	.	?	16µM*	28µM*	20µM*
O=C1OC(Nc2nc(-c3ccc(F)cc3)cs2)c2ccccc21 (stereo not given)	-6%	11µM*	-40%	?	-38%
COc1cc(-c2cc(C)c3c(OC)ccc(OC)c3n2)cc2c1OCCN(C(=O)C(C)c1n[nH]c(=O)c3ccccc13)C2 (stereo not given)	.	.	.	i	.
COc1ccc(-c2cc(C(F)(F)F)nc(S(=O)(=O)CCCC(=O)Nc3cccc(O)c3)n2)cc1OC	-18%	3.5µM*	5.6µM*	.	-98%
NNC(=O)c1ccc(OCC2CC(c3ccc(Cl)cc3)=NO2)cc1 (stereo not given)	-15%	?	13µM*	i	-33%
Fc1ccc(Nc2nc(NCc3ccco3)c3ccccc3n2)cc1	5%	?	18µM*	11µM*	.
CC(/C=C1\SC(=O)N(CCCC(=O)O)C1=O)=C\c1ccccc1	-1%	?	-7%	i	1.3µM*
